LNCaP diff act: activators of LNCaP prostate cell differentiation, primary screen, flow cytometry side scatter. 4 d. side scatter shift, % at 10 µM. hit rate 0.56% among 24,000. AID 795, 2007;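 active = side scatter shift above 30%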;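 also: androgen-responsive LNCaP prostate cancer cells in charcoal-stripped serum medium; higher shift means more granular cells and more differentiation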
Proteasome disasm: inhibitors of ATP-driven 26S proteasome dissociation, primary screen, biochemical, bead-based flow cytometry, GFP-tagged proteasome; hit rate 0.2% among 24,000; anti-FLAG beads, GFP-proteasome disassembly; inhibition of disassembly, % (no concentration beside the values);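 active = inhibition of disassembly above about 33%, limit read from the data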;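 also: higher percent means more bead fluorescence retained so stronger block of disassembly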
QS inhibitor: S. aureus quorum sensing inhibitors, primary screen, RNAIII-GFP reporter, flow cytometry; S. aureus RN6390 RNAIII-GFP reporter, AIP-induced, flow cytometry 3 h; inhibition, % at 2 µM; hit rate 0.3% among 24,000;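 active = share of bacteria positive for the green fluorescent reporter and its mean brightness both inhibited by 50% or more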
A number is an active result; 0 = inactive; - = not tested or not shown; ! = not confirmed by another sample. Hits are enriched below; roughly 0.91% of the tested compounds scored in any of these assays.

SMILES	LNCaP diff act	Proteasome disasm	QS inhibitor
CCOc1cccc2cc(-c3nnc(-c4ccccc4)o3)c(=O)oc12	0	0	0
Cn1c(SCCN2CCCCC2)nnc1-c1ccccc1Br	0	0	0
O=S(=O)(Nc1cccc2ncccc12)c1cccs1	34.0	0	0
CCOC(=O)c1[nH]c2ccc(Br)cc2c1NC(=O)CCN1CCC(C(=O)OCC)CC1	0	0	0
O=C(Cn1cc(C(=O)c2cccs2)c2ccccc21)NCc1ccc2c(c1)OCO2	0	0	0
COC(=O)Cn1c2c(c3cc(C)ccc31)CCCC2	0	0	0
O=C(NCC(c1cccnc1)N1CCN(c2ccccc2F)CC1)c1cccc(Cl)c1 (stereo not drawn)	0	0	58.9
CCOc1ccc(NC(=O)CN2C(=O)C3CCCN3C2=O)cc1 (stereo not drawn)	0	0	0
CCN(CC)CCCNC(=O)c1cc2c(-c3ccc(Cl)cc3)nn(C)c2s1	52.0	0	0
CCCn1c(=S)[nH]c2cc(C(=O)N3CCN(c4ccccc4OC)CC3)ccc2c1=O	0	0	66.0
O=C(Nc1nc2c(s1)CCc1ccccc1-2)c1cccs1	0	0	79
Cc1cccc(-c2nsc(SCC(=O)Nc3nccs3)n2)c1	34	0	0
CCOC(=O)C1CCN(S(=O)(=O)c2c(C)n[nH]c2C)CC1	0	0	0
CCNC(=O)c1cc2c(=O)n3cccc(C)c3nc2n1C	0	0	0
O=C1C2CC=CCC2C(=O)N1c1ccc(Cc2ccncc2)cc1 (stereo not drawn)	0	0	0
O=C(/C=N/O)NCc1ccncc1	0	0	0
O=C(NCC(c1cccnc1)N1CCOCC1)c1cccc(Cl)c1 (stereo not drawn)	-	0	0
CCCOc1ccc(/C=c2\sc3nc(-c4ccco4)nn3c2=O)cc1OCC	0	124.8	0
O=C1C(Cl)=C(NCC2CCCO2)C(=O)N1CCc1ccccc1 (stereo not drawn)	0	0	0
COc1ccc(Cc2n[nH]c(=O)c3ccccc23)cc1OC	-	0	0
Cn1c(NC(=O)c2ccccc2NC(=O)C(C)(C)C)nc2ccccc21	0	0	0
O=C(CSc1ncc(-c2ccc(F)cc2)[nH]1)N1CCCCC1	0	0	0
CCN(CC)CCCNC(=O)c1cc(-c2ccc(O)cc2)on1	0	0	0
CCOC(=O)N1CCN(C(=O)c2ccc3c(=O)n(Cc4ccccc4)c(=S)[nH]c3c2)CC1	0	0	0
CCn1c(=O)cc(OCC(=O)Nc2ccc(Cl)cn2)c2ccccc21	0	0	0
SMILES	LNCaP diff act	Proteasome disasm	QS inhibitor
CCCN(CCC)CCNC(=O)C(NS(=O)(=O)c1ccc2c(c1)CCC(=O)N2)c1ccccc1 (stereo not drawn)	0	0	0
O=S(=O)(NCCc1ccccn1)c1cccs1	0	0	0
COc1ccccc1CNC(=O)CS(=O)Cc1nc(-c2ccccc2C)oc1C (stereo not drawn)	0	165.5	0
CSc1nc2ccc3nc(NC(=O)c4cccs4)sc3c2s1	0	0	0
Cc1ccc2nsnc2c1S(=O)(=O)N(Cc1cc2cccc(C)c2[nH]c1=O)CC1CCCO1 (stereo not drawn)	0	0	0
CC1CCC(NC(=O)CN2C(=O)C3CCCN3c3ncc(Cl)cc32)CC1 (stereo not drawn)	0	0	0
Cc1cccc(-c2nsc(SCC(=O)N3CCCC3)n2)c1	0	0	0
CCOc1ccccc1NC(=O)CCC(=O)Nc1ccc2nc(N3CCN(C)CC3)cc(C)c2c1	0	0	0
CCOCCCNC(=O)c1cn(C)c(=O)c2cc(OC)c(OC)cc12	0	0	0
CCc1oc2ccccc2c1C(=O)c1cc(Br)c(O)c(Br)c1	0	0	52.4
COc1ccc(CNC(=O)CS(=O)Cc2nc(-c3ccccc3C)oc2C)cc1 (stereo not drawn)	0	0	0
CCc1ccccc1NC(=O)CN1C(=O)C2CCCN2c2ncc(Cl)cc21 (stereo not drawn)	0	0	0
COC(=O)Nc1sccc1C(=O)Nc1sccc1C(=O)OC	32	0	0
COc1ccc(-c2cc(C(F)(F)F)nc(N3CCN(c4ccc(F)cc4)CC3)n2)cc1OC	0	0	0
CC(=O)Nc1cc(C(=O)O)ccc1S(=O)(=O)c1ccc(C)cc1	0	0	0
O=C(CN1C(=O)C2CCCN2c2ncc(Cl)cc21)NCc1ccc2c(c1)OCO2 (stereo not drawn)	0	55	0
C=CCOc1nc(N2CCCC2)nc(N2CCCC2)n1	0	0	0
Cc1ccc(C2N(c3ccc(F)cc3)C(=O)C3CCCN32)cc1 (stereo not drawn)	0	0	0
Cc1sc2nc3n(c(=O)c2c1C)NC(=O)CC3	0	0	0
COc1ccc(Cn2nnc3c(=O)[nH]c(C(=O)NCCc4ccc(F)cc4)nc32)cc1OC	0	0	0
COc1ccc(-c2cc(-c3ccc(F)cc3)nc(N3CCN(C)CC3)n2)cc1	48	0	0
CC(C)CCOP(=O)(c1ccc(N(C)C)cc1)C(O)c1ccccc1F (stereo not drawn)	0	0	82
Cc1ccc(-c2c3c(=O)n(C)c(=O)n(C)c3c3c(C)cc(C)nn23)cc1	0	0	0
CC(=O)Nc1cc(C(=O)N2CCOCC2)ccc1S(=O)(=O)c1ccc(C)cc1	37.0	0	0
Cc1ccc(Cn2nc(C)c(NC(=O)c3cc(-c4ccc5c(c4)OCO5)on3)c2C)cc1	0	0	0
SMILES	LNCaP diff act	Proteasome disasm	QS inhibitor
Cc1ccc2c(c1)c1c(n2CC(O)CNC(CO)(CO)CO)CCCC1 (stereo not drawn)	30	0	0
COC(=O)c1ccccc1NC(=O)c1cnc2sccn2c1=O	0	0	0
Cc1cc(N2CCN(C)CC2)nc2ccc(NC(=O)c3ccc(Br)o3)cc12	35.0	0	0
CCCC(=O)Nc1cc(C)c2c(=O)oc3ccccc3c2n1	0	0	0
COc1cccc(Nc2cc(C)nc3ccccc23)c1	0	0	0
COCCn1c(=N)c(C(=O)NCCc2ccccc2)cc2c(=O)n3cccc(C)c3nc21	0	0	0
Cc1nn(Cc2ccc(F)cc2)c(C)c1NC(=O)c1cc(-c2ccc3c(c2)OCO3)on1	30	0	0
CCOc1ccccc1N(CC(=O)NC1CCCC1)C(=O)CCCC(=O)Nc1ccccn1	0	0	0
O=C(CSc1ncnc2sc3c(c12)CCCCC3)NCc1ccco1	0	0	0
O=C1c2ccccc2-c2nc3ncnn3c(-c3ccccc3)c21	40.0	0	0
CCC(C)NC(=O)c1cn(C)c(=O)c2cc(OC)c(OC)cc12 (stereo not drawn)	37	0	0
Cc1cc(N2CCN(C)CC2)nc2ccc(NC(=O)c3ccc4c(c3)OCO4)cc12	57.0	0	0
O=c1cc(NCc2ccccc2)nc2n1CCCS2	0	0	0
COC(=O)c1ccccc1NC(=O)CN1C(=O)C2CCCN2c2ncc(Cl)cc21 (stereo not drawn)	0	49	0
Cc1ccc(NC(=O)N2CCCN(Cc3ccc(F)cc3)C2)cc1C	39	0	0
COc1ccccc1OCC(=O)Nc1oc(-c2ccccc2)c(-c2ccccc2)c1C#N	-	-	0
